From PubChem BioAssay
An excerpt weighted towards active compounds, which were near 7.3% of everything screened.
Tau fluor cs – counter-screen for tau fibril formation inhibitors; tau K18 P301L Alexa594 fluorescence, heparin fibrillization; Potency, µM (highest dose often 57.7 µM), inactives show top-dose activity change, negative = decrease; hit rate 0.93% among 280,000; further: nearly all actives have a fitted effect of over 55% in size
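Human K18 P301L tau (15 uM unlabeled plus 0.24 uM Alexa 594-labeled, final) in 100 mM sodium acetate pH 7 was mixed with compound and 20 uM heparin and incubated 6 hr at 37 C.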
VP16 counter – Gal4-VP16 reporter inhibition counter-screen. Drosophila S2 Gal4-VP16 UAS-luciferase, luminescence, 20 h. Potency, µM (highest dose often 53.6 µM), for the others: top-dose activity, negative = inhibition, hits mostly inhibitors. hit rate 3.5% among 310,000;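 further: Gal4-VP16 expression switched on by copper sulfate through the metallothionein promoter; nearly all actives have a fitted effect of over 50% in size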
Tau fibril FP – tau fibrillization inhibition (FP). P10636. K18 P301L tau heparin fibrillization, Alexa594 FP, 6 h. Potency, µM (series often up to 57.7 µM), for the others: at the top dose activity, negative = inhibition, usual class: inhibitors. hit rate 0.39% among 280,000. AID 1468; further: nearly all actives have a fitted effect of over 55% in size
Target sequence (P10636 561-689 P618L limits assumed): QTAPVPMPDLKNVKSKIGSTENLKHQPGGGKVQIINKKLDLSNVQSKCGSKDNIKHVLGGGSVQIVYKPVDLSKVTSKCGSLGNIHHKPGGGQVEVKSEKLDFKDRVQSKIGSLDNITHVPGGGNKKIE
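Compound effects on tau fibrillization are measured by Alexa 594 fluorescence polarization (ex 555, em 632 nm). K18 P301L tau is used at 15 uM with 0.24 uM labeled tracer, and 20 uM heparin induces aggregation over 6 hr at 37 C.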
RORgamma inh – blocks mouse ROR gamma transcriptional activity; Drosophila S2 Gal4-RORgamma UAS-luciferase reporter, 20 h; AID 2551; Potency, µM (titrated, usually from 53.6 µM), for the others: at the top dose activity change, negative = inhibition, usual class: inhibitors; hit rate 5.4% among 310,000; further: nearly all actives have a fitted effect of over 60% in size
Target sequence (P51450 whole entry, looked up, the tested form may be a part): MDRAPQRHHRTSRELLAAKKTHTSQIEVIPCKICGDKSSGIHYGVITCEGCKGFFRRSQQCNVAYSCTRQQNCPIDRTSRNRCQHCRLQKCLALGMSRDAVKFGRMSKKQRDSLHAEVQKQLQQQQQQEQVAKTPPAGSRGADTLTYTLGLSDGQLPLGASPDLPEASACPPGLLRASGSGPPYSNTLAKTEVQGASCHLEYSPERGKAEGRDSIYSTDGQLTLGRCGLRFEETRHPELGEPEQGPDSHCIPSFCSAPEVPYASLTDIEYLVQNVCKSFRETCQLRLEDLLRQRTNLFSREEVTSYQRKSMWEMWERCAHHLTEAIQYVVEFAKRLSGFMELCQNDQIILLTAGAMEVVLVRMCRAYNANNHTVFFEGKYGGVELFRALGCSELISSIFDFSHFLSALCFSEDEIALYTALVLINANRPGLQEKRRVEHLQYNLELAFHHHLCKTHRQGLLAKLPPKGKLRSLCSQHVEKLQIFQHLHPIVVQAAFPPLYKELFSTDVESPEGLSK
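Luciferase reporter read in Schneider cells carrying Gal4-RORγ (mouse) and UAS-Photinus luciferase; cells given compound 1 h before 700 uM copper sulfate induction, then incubated 20 h at ambient temperature.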
Tau fibril ThT – inhibitors of human tau fibril formation, thioflavin T binding. hit rate 2.1% among 270,000. Potency, µM (top dose mostly 57.4 µM), for inactives: top-dose activity, negative = inhibition, usual class: inhibitors. recombinant tau K18 P301L, heparin-induced fibrillization, ThT fluorescence; further: nearly all actives have a fitted effect of over 55% in size
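Using a mix of unlabeled (15 uM) and Alexa 594-labeled (0.24 uM) tau K18 P301L, heparin-triggered fibrillization over 6 hr at 37 C was scored by ThT fluorescence.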
* marks the source's active call; other numbers are inactive results; ? = inconclusive; · = no result shown; ! = a repeat was not active; [ ] = dose if it differs, or a comment. The call rests on the fitted dose curve; in most records, active means well fitted curve in the direction sought with a large enough effect; inconclusive means small, poorly fitted or top-dose-only effect, or another doubt; inactive means no such curve, though single readings can be large; an effect the other way counts as inactive or inconclusive. On the % scale 0 is the no-effect control and ±100 the full control effect; potency means the concentration at half of the fitted maximal effect.

SMILES	Tau fluor cs	VP16 counter	Tau fibril FP	RORgamma inh	Tau fibril ThT
COc1cc2cccc(OC)c(=O)c2c(OC)c1OC	-6.0%	-23.1%	-11.7%	9.5%	-13.6%
Fc1ccc(NC(=S)NCc2cccs2)cc1	-0.1%	28.2µM*	-1.9%	11.2µM*	3.6%
COc1ccc(N2C(=O)CSC23C(=O)N(CC(N)=O)c2ccccc23)cc1 (centres undefined)	-6.1%	·	-4.9%	·	1.4%
Cc1noc(C)c1-c1ccc2ncnc(NCc3cccc(C(F)(F)F)c3)c2c1	·	12.6µM*	·	-15.9%	·
S=c1nc(Cc2ccccc2)[nH]c2ccccc12	·	6.31µM*	·	2.82µM*	·
CCOc1ccc(-c2nnc(-c3ccc(OC)cc3)o2)cc1	5.0%	?	-9.0%	-14.4%	6.5%
Cc1cccc(Nc2c(-c3ccsc3)nc3nc(C)cc(C)n23)c1	-16.7%	·	3.2%	·	-14.9%
O=C(CC(Sc1ccc(Br)cc1)C(=O)O)c1ccc(Br)cc1 (centres undefined)	·	?	·	14.1µM*	·
COc1cc(C(=O)NC(=S)NNC(=O)[C@H]2C[C@@H]2c2ccccc2)cc(OC)c1OC	-20.6%	-13.7%	1.9%	11.2µM*	-15.7%
Cc1ccc2nc(/C=C/c3cccc(F)c3)ccc2c1	-9.3%	-18.3%	-9.7%	10µM*	-14.8%
N#C/C(=C\c1ccc(-c2cccc(Cl)c2)o1)C(=O)Nc1cccc2cccnc12	-17.0%	3.2%	8.0%	3.4%	2.51µM*
CN1CCN(C(=S)NC(=O)c2ccc(C(C)(C)C)cc2)CC1	-1.0%	2.51µM*	6.7%	1.41µM*	4.0%
COc1ccc(N2Cc3cccc(C(=O)Nc4ccc(F)cc4)c3C2=O)cc1	-22.7%	·	1.8%	·	-4.6%
COc1ccc(N2CCN(C(CNC(=O)C(=O)NCCc3ccccc3)c3cccnc3)CC2)cc1 (centres undefined)	-2.4%	·	13.6%	·	-13.0%
COc1cc(NC(=O)Cn2c(=O)n(Cc3ccccc3Cl)c(=O)c3cc(OC)c(OC)cc32)cc(OC)c1	-8.8%	·	?	·	15.9%
CNC(=S)NNC(=O)c1ccccc1Br	-13.5%	?	-17.4%	12.6µM*	-21.7%
COc1ccc(C)cc1NC(c1nnc(-c2ccccc2)o1)c1ccc(F)cc1Cl (centres undefined)	?	·	5.9%	·	-12.0%
CCc1nc2ccc(C(=O)NCCc3ccc(OC)cc3OC)cc2nc1CC	12.5%	·	5.0%	·	?
CC(C)(C)c1ccc(/C=N/N2C(=O)CSC2=S)cc1	·	?	·	10µM*	·
Cc1ccccc1NC(=O)/C(C#N)=C/c1ccc(-c2ccc(Cl)c(C(=O)O)c2)o1	·	17.8µM*	·	-32.9%	·
N[C@@H](C(=O)N[C@@H]1C(=O)N2C(C(=O)O)=C(Cl)CS[C@H]12)c1ccccc1	-18.4%	-11.8%	?	7.2%	28.2µM*
COc1ccc(Br)c(C(=O)Nc2cc3c(cc2N2CCOCC2)n(C)c(=O)n3C)c1	-26.6%	·	-3.9%	·	-17.0%
Cc1cccc(C(=O)NC(=S)NNC(=O)COc2c(C)cccc2C)c1	-13.9%	?	7.2%	12.6µM*	?
Cc1ccc(Cn2c(=O)c3ccccc3n3c(-c4ccccc4)nnc23)cc1	-11.0%	·	?	·	-3.8%
COc1ccc(CN=C2NN=C(c3cccc(OC)c3)CS2)cc1	-14.9%	-22.8%	-4.4%	4.1%	?
SMILES	Tau fluor cs	VP16 counter	Tau fibril FP	RORgamma inh	Tau fibril ThT
O=C(CCCC(=O)N1CCN(c2ccccc2F)CC1)N1CCN(c2ccccc2F)CC1	-9.0%	-4.3%	0.0%	3.2%	?
CC(=O)OC1C=C[C@]2(C)C(CC(OC(C)=O)[C@@]3(C)C4=CC(=O)OC(c5ccoc5)[C@]4(C)CCC23)C1(C)C (some centres undefined)	?	-0.9%	-1.7%	-27.8%	?
C=CCOc1ccc(CN(C)CC(O)COc2cccc3ccccc23)cc1 (centres undefined)	·	3.0%	·	-8.1%	·
O=C(CSc1nc2ccc(S(=O)(=O)N3CCOCC3)cc2[nH]1)N1CCOCC1	-25.7%	6.4%	?	13.4%	28.2µM*
O=C(Cn1c(=O)oc2cc(S(=O)(=O)N3CCCCC3)ccc21)Nc1cccc(Cl)c1	-14.1%	·	-21.9%	·	-3.0%
CCc1ccc2c(c1)C(NC(C)=O)C(=O)N2CCN1CCOCC1 (centres undefined)	·	-11.4%	·	6.3%	·
COc1ccc(Cc2[nH]n3c(=O)cc(C)nc3c2-c2ccccc2)cc1	7.8%	?	-6.7%	11.2µM*	0.6%
COc1ccc(S(=O)(=O)N2CCC(C(=O)NCc3ccncc3)CC2)cc1	·	9.9%	·	-0.2%	·
Cc1cccc(NC(=S)N(C)C2CCCCC2)c1	0.8%	17.8µM*	-8.7%	11.2µM*	7.4%
CCN(CC)C(=S)S	·	3.55µM*	·	?	·
CCOc1ccc(N(C)C(=O)C2CCN(S(=O)(=O)c3ccc4c(c3)CCCN4C(C)=O)CC2)cc1	-6.6%	·	?	·	-1.0%
CC(C)OCCCn1c(=S)[nH]c2ncccc2c1=O	2.0%	?	-13.4%	8.91µM*	9.2%
CCc1nn(C(CC)C(=O)NCc2ccc(F)cc2)c(=O)c2cc3occc3n12 (centres undefined)	-8.3%	·	0.2%	·	-3.0%
COc1ccc(OC)c(N2C(=O)CCCC2=O)c1	·	1.8%	·	11.2µM*	·
Cc1ccc(N(C)C(=O)Cn2cnc3onc(-c4ccc(F)cc4)c3c2=O)cc1C	?	·	-10.8%	·	-8.3%
Cc1sc(N)c(C(=O)c2cccc(C(F)(F)F)c2)c1C	-25.6%	17.4%	-7.1%	?	?
Cc1csc(NC(=O)C(NS(=O)(=O)c2ccc(Br)s2)c2ccccc2)n1 (centres undefined)	-21.9%	?	-4.5%	12.6µM*	-7.1%
COc1ccc(-n2c(C)cc(C(=O)CCl)c2C)cc1	1.9%	?	16.7%	12.6µM*	?
COc1ccc(OC)c(NC(=O)c2nc(S(=O)(=O)Cc3ccccc3)ncc2Cl)c1	·	?	·	5.01µM*	·
CN(C)c1ccc(C(=C2C=CC(=[N+](C)C)C=C2)c2ccc(N(C)C)cc2)cc1	7.08µM*[quencher]	1.58µM*!	15.8µM*	1.12µM*	5.01µM*
COC(=O)c1cc(NC(=O)Nc2cccc(Cl)c2)ccc1Cl	7.94µM*[quencher]	?	7.94µM*	?	?
COc1cc(/C=C2\SC(=Nc3ccccc3)N(CCc3c[nH]c4ccccc34)C2=O)ccc1OC(C)C(=O)O (centres undefined)	?	?	-12.4%	1.4%	?
O=C(N/N=C/c1nn(-c2ccccc2)cc1-c1ccccc1)c1ccncc1	?	3.16µM*	?	1.58µM*	-17.3%
CCCC(=O)N(CCN1CCOCC1)c1nc2c(OC)ccc(OC)c2s1	·	-1.4%	·	-0.5%	·
Cc1cc(C)c(Cn2c(=O)n(-c3ccccc3Cl)c(=O)c3c(C)c(C(=O)N(C)C)sc32)c(C)c1	3.4%	·	-4.1%	·	-4.9%
